The source of these data is PubChem BioAssay.

Values without a mark were called inactive. The list shows a part of the results. Active and inactive are the calls of the source.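 How the source made its calls, unless noted: active means mean inhibition across replicates above the hit cutoff set by the earlier primary screen (cut at about 15% in these data); inactive means the rest.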

Assay [1] can be described thus: reduced OD of T4-infected AddAB+ E. coli – absorbance, E. coli V3065, T4 phage, triplicate, AddAB inhibitor project, confirmation (AID 488942;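 active means mean inhibition above a set limit taken from the earlier primary screen, cut at about 13% in these data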;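 further: higher means less bacterial growth since AddAB block lets phage replicate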). Conditions: E. coli V3065 expressing H. pylori AddAB, at 11.9 µM, hits give high values, T4 phage with gene 2 nonsense mutations.
Assay [2] can be described thus: reduced OD of phage-infected RecBCD+ V66 E. coli – absorbance, mutant T4 phage, counter-screen for AddAB inhibitor project (AID 488955;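 active means mean inhibition above the mean of solvent-only control wells plus 3 SD, cut at about 4% in these data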;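 further: optical density read after an 18 h incubation at 37 °C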). Conditions: OD growth, at 11.9 µM, hits give high values.
A short description of assay [3]: bacterial growth inhibitors – absorbance, counter-screen for AddAB inhibitor project, confirmation (AID 488956; in the data active means inhibition above about 25%). Conditions: bacterial viability, absorbance (AddAB counterscreen); at 11.9 µM; hits give high values.
The target of assay [4] is Protein-arginine deiminase type-4 (Homo sapiens) (UniProt Q9UM07). The experiment in a line: protein arginine deiminase 4 blockade, retest – biochemical, fluorescence polarization, confirmation (AID 488796).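 Further: inhibitors block active-site labeling by the probe so polarization falls; 0% = PAD4 with probe and DMSO and 100% = probe without PAD4 enzyme.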 Conditions: recombinant PAD4, RCA probe fluorescence polarization; at 6.36 µM; hits give high values.
Sequence of Protein-arginine deiminase type-4 (Homo sapiens) (Q9UM07 whole entry, looked up): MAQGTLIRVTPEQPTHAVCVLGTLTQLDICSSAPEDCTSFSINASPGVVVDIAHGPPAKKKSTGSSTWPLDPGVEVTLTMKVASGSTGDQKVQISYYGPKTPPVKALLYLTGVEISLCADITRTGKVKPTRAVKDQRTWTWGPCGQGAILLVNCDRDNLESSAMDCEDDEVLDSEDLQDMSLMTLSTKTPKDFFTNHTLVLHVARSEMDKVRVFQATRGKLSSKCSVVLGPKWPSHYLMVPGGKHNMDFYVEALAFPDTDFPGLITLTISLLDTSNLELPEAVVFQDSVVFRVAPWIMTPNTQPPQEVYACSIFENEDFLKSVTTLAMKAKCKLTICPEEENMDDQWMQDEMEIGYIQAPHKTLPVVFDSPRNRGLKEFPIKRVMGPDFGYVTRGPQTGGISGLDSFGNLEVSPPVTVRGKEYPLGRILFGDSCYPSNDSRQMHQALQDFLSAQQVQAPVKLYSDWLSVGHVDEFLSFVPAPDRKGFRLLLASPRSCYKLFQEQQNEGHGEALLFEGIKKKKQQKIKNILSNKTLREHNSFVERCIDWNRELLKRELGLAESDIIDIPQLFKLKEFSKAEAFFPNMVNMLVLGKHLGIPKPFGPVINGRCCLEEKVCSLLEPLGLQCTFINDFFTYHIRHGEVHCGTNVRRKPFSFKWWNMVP
Assay [5] addresses Platelet-activating factor acetylhydrolase (Homo sapiens) (UniProt Q13093). Briefly: inhibition of plasma PAF acetylhydrolase – biochemical, fluorescence polarization, human, confirmation (AID 463230;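 active means mean inhibition of the triplicate above the hit cutoff set for the earlier primary screen, cut at about 25% in these data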;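 further: 0% = enzyme with DMSO and 100% = wells lacking pPAFAH enzyme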). Particulars: recombinant pPAFAH, FP-Rh probe fluorescence polarization; at 3.39 µM; hits give high values.
Assay [6] addresses Serine protease HTRA1 (Homo sapiens) (UniProt Q92743). The experiment in a line: confirming inhibition of human HTRA1 – biochemical, fluorescence polarization, confirmation (AID 540248;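 active means mean inhibition over three repeats above a set limit taken from the earlier primary screen, cut at about 37% in these data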;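 further: 0% = HTRA1 with DMSO and 100% = wells lacking HTRA1; inhibitors block probe binding so polarization drops and inhibition rises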). Particulars: recombinant HTRA1, FP-rhodamine activity-based probe, at 5.96 µM, hits give high values.
For assay [7], the target named is (Lyso)-N-acylphosphatidylethanolamine lipase (Mus musculus) (UniProt Q8VD66). Briefly: mouse ABHD4 hydrolase blockers, triplicate – biochemical, fluorescence polarization, confirmation (AID 720658;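 active means mean inhibition across replicates above the hit cutoff set in the primary screen, cut at about 30% in these data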;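 further: 0% = wild-type ABHD4 with DMSO and 100% = catalytically dead S159A mutant with DMSO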). Particulars: purified mABHD4, FP-Rh probe fluorescence polarization; at 8.92 µM; hits give high values.
Sequence of (Lyso)-N-acylphosphatidylethanolamine lipase (Mus musculus) (Q8VD66 whole entry, looked up): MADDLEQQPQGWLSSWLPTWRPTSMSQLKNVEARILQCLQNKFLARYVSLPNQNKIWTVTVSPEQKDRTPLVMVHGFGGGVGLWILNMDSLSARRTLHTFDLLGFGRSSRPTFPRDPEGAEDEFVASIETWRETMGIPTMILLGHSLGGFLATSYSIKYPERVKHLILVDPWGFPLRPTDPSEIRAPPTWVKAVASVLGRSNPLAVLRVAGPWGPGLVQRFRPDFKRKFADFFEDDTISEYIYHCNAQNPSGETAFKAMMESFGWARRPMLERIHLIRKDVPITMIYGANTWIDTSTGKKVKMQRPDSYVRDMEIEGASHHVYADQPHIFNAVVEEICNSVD
A short description of assay [8]: StAR promoter reporter inhibitors, counter-screen for LRH-1 inverse agonist project, cell-based, luminescence, high throughput (AID 651611; in the data active means inhibition above about 28%). Particulars: StAR promoter luciferase reporter counterscreen, at 3.6 µM, hits give high values.
Assay [9] concerns the target Nuclear receptor subfamily 5 group A member 2 (Homo sapiens) (UniProt O00482). The experiment in a line: NR5A2 activity suppression in reporter cells – cell-based, luminescence, confirmation (AID 651613; in the data active means inhibition above about 42%;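 further: HEK293T cells co-transfected with LRH-1 and StAR promoter luciferase reporter; 0% = vehicle wells and 100% = parental cells lacking receptor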). Conditions: cell-based LRH-1 luciferase reporter, inverse agonism; at 3.6 µM; hits give high values.
The target of assay [10] is Steroidogenic factor 1 (Homo sapiens) (UniProt Q13285). The experiment in a line: inverse agonism at SF1 nuclear receptor – cell-based, luminescence, high throughput, counter-screen for LRH-1 inverse agonist project (AID 651614; in the data active means inhibition above about 44%;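 further: cells cotransfected with StAR promoter reporter and SF1 expression vector; 0% = vehicle on cells with receptor and 100% = vehicle on cells lacking receptor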). Particulars: cell-based SF1 luciferase reporter, at 3.6 µM, hits give high values.
Sequence of Steroidogenic factor 1 (Homo sapiens) (Q13285 whole entry, looked up, the tested form may be a part): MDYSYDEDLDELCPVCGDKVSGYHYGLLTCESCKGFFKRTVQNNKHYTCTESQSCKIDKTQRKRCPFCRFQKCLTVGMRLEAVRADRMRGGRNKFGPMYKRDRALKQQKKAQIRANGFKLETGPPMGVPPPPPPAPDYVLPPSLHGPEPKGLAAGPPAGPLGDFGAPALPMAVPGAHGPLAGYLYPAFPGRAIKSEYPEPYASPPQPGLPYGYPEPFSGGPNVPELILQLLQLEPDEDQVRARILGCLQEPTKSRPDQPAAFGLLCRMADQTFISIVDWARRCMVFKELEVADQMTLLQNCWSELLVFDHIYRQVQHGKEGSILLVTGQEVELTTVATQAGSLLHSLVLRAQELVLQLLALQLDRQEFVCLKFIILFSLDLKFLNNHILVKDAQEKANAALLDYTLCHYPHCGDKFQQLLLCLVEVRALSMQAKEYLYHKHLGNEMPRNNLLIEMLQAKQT
Assay [11] can be described thus: compounds suppressing VP16-driven luciferase signal – cell-based, luminescence, high throughput, counter-screen for LRH-1 inverse agonist project (AID 651615; in the data active means inhibition above about 33%). Conditions: Gal4-VP16 luciferase reporter cells, at 3.6 µM, hits give high values.
Assay [12] has as its system transactivating tegument protein VP16 (Human herpesvirus 1). Briefly: compounds suppressing VP16-driven luciferase signal – cell-based, luminescence, single concentration, counter-screen for SRC2 inhibitor project (AID 652007; in the data active means inhibition above about 36%). Particulars: cell-based VP16 transactivation luciferase reporter, at 8.9 µM, hits give high values.
In assay [13] the target is Nuclear receptor coactivator 2 (Homo sapiens) (UniProt Q15596). Briefly: inhibition of GAL4-SRC2 driven luciferase expression – cell-based, luminescence, HEK293, triplicate, confirmation (AID 652008;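 active means mean inhibition above 46.5%, the solvent-only control mean plus 3 SD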;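 further: 0% = DMSO-treated cells and 100% = Gossypol at 36 µM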). Conditions: HEK293 GAL4-SRC2 luciferase reporter, at 8.9 µM, hits give high values.
Sequence of Nuclear receptor coactivator 2 (Homo sapiens) (Q15596 whole entry, looked up, the tested form may be a part): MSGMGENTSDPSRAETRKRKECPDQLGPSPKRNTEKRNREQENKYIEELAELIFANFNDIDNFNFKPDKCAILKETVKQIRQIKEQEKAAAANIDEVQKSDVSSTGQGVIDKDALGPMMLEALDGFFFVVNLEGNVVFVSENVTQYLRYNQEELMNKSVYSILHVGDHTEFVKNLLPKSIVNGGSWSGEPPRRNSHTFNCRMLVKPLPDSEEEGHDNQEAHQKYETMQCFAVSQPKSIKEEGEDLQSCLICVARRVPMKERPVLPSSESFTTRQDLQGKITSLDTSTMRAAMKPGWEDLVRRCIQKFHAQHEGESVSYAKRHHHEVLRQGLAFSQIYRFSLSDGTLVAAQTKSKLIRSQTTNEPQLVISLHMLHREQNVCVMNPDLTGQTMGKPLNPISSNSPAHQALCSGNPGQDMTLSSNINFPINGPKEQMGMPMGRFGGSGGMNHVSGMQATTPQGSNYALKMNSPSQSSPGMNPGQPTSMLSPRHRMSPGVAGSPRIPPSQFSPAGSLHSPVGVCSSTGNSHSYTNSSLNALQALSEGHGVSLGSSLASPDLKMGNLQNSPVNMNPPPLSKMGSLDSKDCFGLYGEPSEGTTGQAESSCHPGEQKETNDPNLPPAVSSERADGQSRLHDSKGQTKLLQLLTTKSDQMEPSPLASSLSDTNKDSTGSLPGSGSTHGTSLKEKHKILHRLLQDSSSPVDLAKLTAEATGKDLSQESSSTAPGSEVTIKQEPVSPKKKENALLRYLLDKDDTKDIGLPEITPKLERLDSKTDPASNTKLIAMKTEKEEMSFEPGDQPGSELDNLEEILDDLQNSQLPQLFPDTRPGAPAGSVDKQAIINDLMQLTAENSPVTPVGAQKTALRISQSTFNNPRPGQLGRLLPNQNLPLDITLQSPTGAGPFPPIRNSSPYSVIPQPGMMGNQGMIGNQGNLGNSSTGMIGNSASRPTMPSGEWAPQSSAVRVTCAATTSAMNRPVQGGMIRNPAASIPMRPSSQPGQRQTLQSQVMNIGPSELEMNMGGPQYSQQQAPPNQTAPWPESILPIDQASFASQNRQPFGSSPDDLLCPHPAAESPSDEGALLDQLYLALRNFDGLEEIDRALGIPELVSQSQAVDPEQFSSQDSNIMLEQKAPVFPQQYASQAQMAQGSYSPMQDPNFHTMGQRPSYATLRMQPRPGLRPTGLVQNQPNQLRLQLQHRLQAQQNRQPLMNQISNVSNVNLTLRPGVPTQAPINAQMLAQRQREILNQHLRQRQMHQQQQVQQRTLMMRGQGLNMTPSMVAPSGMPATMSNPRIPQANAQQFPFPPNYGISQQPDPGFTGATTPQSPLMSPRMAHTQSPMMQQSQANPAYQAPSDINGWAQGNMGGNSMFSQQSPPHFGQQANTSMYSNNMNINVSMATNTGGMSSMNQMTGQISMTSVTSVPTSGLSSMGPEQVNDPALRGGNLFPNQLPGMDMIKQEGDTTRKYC
Assay [14] deals with Platelet-activating factor acetylhydrolase IB subunit alpha1 (Homo sapiens) (UniProt Q15102). The experiment in a line: inhibition of PAF acetylhydrolase 1B subunit 3 – biochemical, fluorescence polarization, human, confirmation (AID 493032;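 active means average inhibition over triplicate runs above the hit cutoff set in the earlier primary screen, cut at about 25% in these data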;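 further: 0% = enzyme with DMSO and 100% = wells lacking PAFAH1B3 protein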). Particulars: recombinant PAFAH1B3, FP-Rh activity-based probe, at 3.39 µM, hits give high values.
Sequence of Platelet-activating factor acetylhydrolase IB subunit alpha1 (Homo sapiens) (Q15102 whole entry, looked up): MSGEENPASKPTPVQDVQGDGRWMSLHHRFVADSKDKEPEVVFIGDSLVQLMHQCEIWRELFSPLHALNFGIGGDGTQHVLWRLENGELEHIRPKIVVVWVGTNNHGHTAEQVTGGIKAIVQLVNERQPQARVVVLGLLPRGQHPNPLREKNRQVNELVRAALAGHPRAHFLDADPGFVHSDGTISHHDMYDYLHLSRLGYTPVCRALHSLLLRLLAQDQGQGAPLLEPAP
Assay [15] is described as follows: reduced OD of V66 E. coli with T4 gene 2 phage – absorbance, RecBCD inhibitor project, confirmation (AID 651982;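 active means mean inhibition over triplicates exceeding the hit threshold derived in the original primary screen, cut at about 11% in these data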). Conditions: E. coli V66 + T4 2- phage, growth OD; at 11.9 µM; hits give high values.
The nature of assay [16]: bacterial growth inhibition – absorbance, high throughput, counter-screen for RecBCD inhibitor project (AID 651983; in the data active means inhibition above about 20%;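 further: E. coli strain V66 grown with compound alone and no phage infection; 0% = bacteria with DMSO vehicle only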). Conditions: E. coli viability, absorbance (OD) growth; at 11.9 µM; hits give high values.
Assay [17] in a line: reduced optical density, T4-challenged addAB+ bacteria – absorbance, E. coli V3065, T4 phage, counter-screen for RecBCD inhibitor project, confirmation (AID 651984;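 active means mean inhibition above the solvent-only control wells' mean plus 3 SD, cut at about 22% in these data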;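 further: higher means less bacterial growth from phage killing when AddAB is blocked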). Conditions: E. coli expressing H. pylori AddAB + T4 phage, OD growth; at 11.9 µM; hits give high values; gene 2 mutant T4, recBCD-deleted host.
Assay [18] addresses Nuclear receptor coactivator 3 (Homo sapiens) (UniProt Q9Y6Q9). Briefly: NCOA3 GAL4-fusion reporter inhibition – cell-based, luminescence, quadruplicate, confirmation (AID 588792;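 active means mean inhibition over 43.08%, the solvent-only control mean plus 3 SD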;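 further: 0% = DMSO treated cells and 100% = gossypol at 36 µM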). Conditions: HEK293 GAL4-SRC3 luciferase reporter, at 3.6 µM, hits give high values.
Assay [19] concerns transactivating tegument protein VP16 (Human herpesvirus 1), Gal4-VP16 luciferase reporter. Briefly: repression of VP16-driven luciferase reporter – cell-based, luminescence, high throughput, counter-screen for SRC3 inhibitor project (AID 588794; in the data active means inhibition above about 30%). Particulars: mammalian cells, at 3.6 µM, hits give high values.
For assay [20], the target named is Nuclear receptor coactivator 1 (Homo sapiens) (UniProt Q15788). The experiment in a line: NCOA1 GAL4-fusion reporter inhibition – cell-based, luminescence, quadruplicate, confirmation (AID 588820;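 active means mean inhibition above 46.68%, the untreated control wells mean plus 3 SD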;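 further: 0% = DMSO wells and 100% = gossypol 36 µM treated wells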). Conditions: HEK293 GAL4-SRC1 luciferase reporter, at 3.6 µM, hits give high values.
Sequence of Nuclear receptor coactivator 1 (Homo sapiens) (Q15788 whole entry, looked up, the tested form may be a part): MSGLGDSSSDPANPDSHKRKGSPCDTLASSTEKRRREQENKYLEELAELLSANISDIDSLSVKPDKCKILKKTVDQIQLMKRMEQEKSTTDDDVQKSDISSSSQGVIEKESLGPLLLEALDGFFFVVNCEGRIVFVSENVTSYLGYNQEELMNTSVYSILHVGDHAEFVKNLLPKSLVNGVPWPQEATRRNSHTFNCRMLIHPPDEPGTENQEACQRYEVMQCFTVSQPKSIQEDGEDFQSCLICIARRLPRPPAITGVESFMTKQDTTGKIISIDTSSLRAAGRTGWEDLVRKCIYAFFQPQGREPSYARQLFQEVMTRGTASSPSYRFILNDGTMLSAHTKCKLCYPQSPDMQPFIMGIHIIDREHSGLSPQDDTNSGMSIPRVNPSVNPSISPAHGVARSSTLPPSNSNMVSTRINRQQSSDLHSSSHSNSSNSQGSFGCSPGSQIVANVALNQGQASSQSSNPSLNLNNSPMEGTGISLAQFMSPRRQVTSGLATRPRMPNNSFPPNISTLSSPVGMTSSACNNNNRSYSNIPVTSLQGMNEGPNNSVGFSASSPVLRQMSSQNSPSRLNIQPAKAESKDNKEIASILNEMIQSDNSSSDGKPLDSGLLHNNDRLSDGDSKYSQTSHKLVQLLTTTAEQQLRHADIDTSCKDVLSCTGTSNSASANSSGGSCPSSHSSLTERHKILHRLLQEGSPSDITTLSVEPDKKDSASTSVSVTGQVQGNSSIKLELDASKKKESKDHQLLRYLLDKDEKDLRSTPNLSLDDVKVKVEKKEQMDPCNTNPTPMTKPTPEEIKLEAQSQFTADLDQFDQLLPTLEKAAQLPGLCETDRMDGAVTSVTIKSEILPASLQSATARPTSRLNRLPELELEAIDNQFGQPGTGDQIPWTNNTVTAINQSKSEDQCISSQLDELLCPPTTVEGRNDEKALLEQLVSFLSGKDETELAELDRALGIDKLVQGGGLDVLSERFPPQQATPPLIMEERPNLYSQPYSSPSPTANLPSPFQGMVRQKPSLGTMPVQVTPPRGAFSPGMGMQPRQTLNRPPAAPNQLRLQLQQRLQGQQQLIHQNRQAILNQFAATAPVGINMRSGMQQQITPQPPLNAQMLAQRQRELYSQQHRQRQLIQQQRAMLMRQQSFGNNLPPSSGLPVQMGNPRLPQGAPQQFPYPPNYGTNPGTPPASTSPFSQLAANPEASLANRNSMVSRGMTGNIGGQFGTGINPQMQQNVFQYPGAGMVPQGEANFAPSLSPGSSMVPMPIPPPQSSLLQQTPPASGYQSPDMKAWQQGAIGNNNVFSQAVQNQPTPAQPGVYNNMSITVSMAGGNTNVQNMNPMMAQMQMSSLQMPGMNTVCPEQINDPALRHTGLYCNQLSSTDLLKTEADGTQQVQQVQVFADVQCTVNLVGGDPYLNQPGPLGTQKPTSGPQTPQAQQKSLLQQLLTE
The nature of assay [21]: repression of VP16-driven luciferase reporter – cell-based, luminescence, high throughput, counter-screen for SRC1 inhibitor project (AID 588824; in the data active means inhibition above about 25%). Particulars: cell-based VP16 transactivation luciferase luminescence; at 3.6 µM; hits give high values.

Sequence of Platelet-activating factor acetylhydrolase (Homo sapiens) (Q13093 whole entry, looked up): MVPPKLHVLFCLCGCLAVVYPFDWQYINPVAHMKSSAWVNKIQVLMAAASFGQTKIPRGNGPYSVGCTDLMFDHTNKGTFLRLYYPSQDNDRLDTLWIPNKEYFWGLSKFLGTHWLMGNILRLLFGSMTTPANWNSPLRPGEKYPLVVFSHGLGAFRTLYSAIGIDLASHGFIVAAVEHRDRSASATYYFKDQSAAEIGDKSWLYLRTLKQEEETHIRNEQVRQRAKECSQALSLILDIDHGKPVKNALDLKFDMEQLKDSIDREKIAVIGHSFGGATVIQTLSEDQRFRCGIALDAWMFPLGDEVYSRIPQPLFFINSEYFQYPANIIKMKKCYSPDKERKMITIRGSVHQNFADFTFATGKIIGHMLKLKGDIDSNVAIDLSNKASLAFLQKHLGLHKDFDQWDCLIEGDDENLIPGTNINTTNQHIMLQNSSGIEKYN

For the molecule `O=C(Cn1c(=O)sc2ccccc21)Nc1nc2c(s1)CCCC2`, the inhibition is 2.31% in assay [1], 4.07% (active) in assay [2] and 3.15% in assay [3].
Turning to `Cc1cc2c(cc1C)N(C(=O)CN1C(=O)c3ccccc3C1=O)C(C)(C)c1ssc(=S)c1-2`, in [4], the inhibition is 33.7% (active).
Take `Cc1cc(/C=N/Nc2ccc([N+](=O)[O-])cn2)c(C)n1-c1cccc(C(=O)O)c1`: the inhibition in assay [5] is 11.7%; in [6] it was 30.7%; in assay [7], 74.5% (active).
Turning to `CCc1ccccc1NC(=S)Nc1cc(OC)c(NC(=O)C(C)C)cc1OC`, the inhibition in [4] was 1.96%; in assay [7], -9.17%.
As for `CC(C)(C)NC(=O)NC(=O)COC(=O)CCC1CCCCC1`, the inhibition in assay [4] is 2.14%.
Take `O=C(NCC1CCCO1)c1cc2c([nH]c3ccccc32)c(-c2ccc(F)cc2)n1` (centres undefined): the inhibition is 64.8% (active) in [4]; 50.5% (active) in assay [8]; 41.6% (active) in assay [9]; 50.1% (active) in assay [10]; 27.2% in [11].
On to `Cc1nn(-c2ccccc2)c(C)c1NC(=O)COc1ccc(Cl)cc1Cl`, for which the inhibition in assay [4] is 5.05%; in assay [12] it was -8.62%; in assay [13] it was 16.2%.
As for `C=CCN(C(=O)Nc1ccc2oc(C)nc2c1)c1ccccc1`, the inhibition in assay [4] is -3.81%.
For the molecule `COc1cccc(NC(=O)C2c3cc(OC)c(OC)cc3C(=O)N(C)C2c2cccnc2)c1` (centres undefined), the inhibition in assay [4] is 8.92%.
On the same count and under the same terms, for `COc1cc(C(=O)NCc2ccc3c(c2)cc(C)n3C)cc(OC)c1OC` the value was 1.97%; for `c1ccc2c(C[n+]3csc4ccccc43)cccc2c1`, 61.3% (active); for `Cc1nc2ccc(NC(=O)C(F)(F)F)cc2o1`, 4.72%.
Same read-out and setting: next, `CC(=O)Oc1cccc(N2C(=O)CC(Nc3ccc(N4CCOCC4)cc3)C2=O)c1` (centres undefined): -1.36%; `O=C(NCCCO)c1cc2c([nH]c3ccccc32)c(-c2ccc(F)cc2)n1`: 22.4% (active); `CCc1nnc(SCc2cccc(F)c2)nc1CC`: -0.68%.
In the case of `CN1C(=O)c2cccc3c(N)ccc(c23)C1=O`, the inhibition in assay [4] is 17.1% (active); in assay [7], 31.5% (active).
As to `CCOC(=O)N1CCC(c2cc(=O)n(-c3ccccc3)[nH]2)CC1`, in assay [4], the inhibition was -0.34%.
In the case of `COc1ccc(C2NC(=S)NC3=C2CCc2ccccc23)cc1OC` (centres undefined), in [4], the inhibition is 22.5% (active).
For `CCOc1[nH]n(-c2ccc(Cl)cc2)c(=O)c1C=Nc1ccc(O)cc1`, the inhibition in assay [4] is 6.04%; in assay [7], -0.05%.
Consider `CCCCNC(=O)C1(c2ccc(OC)cc2)CCOCC1`, for which the inhibition in assay [4] was 8.6%.
With `COc1ccc(C2=Nn3c(nnc3-c3ccccc3OC)SC2)cc1OC1CCCC1`, in assay [14], the inhibition is 35.2% (active).
Regarding `CC1CCCN(C(=O)c2ccc3c(c2)C(=O)N(CCC2=CCCCC2)C3=O)C1` (centres undefined), the inhibition in assay [1] is -4.68%; in assay [2] it was -0.96%; in [3], -2.15%.
For `C/[N+]([O-])=C\c1ccc([N+](=O)[O-])o1`, in that order: 101% (active), 42.8% (active) and 99.3% (active).
`O=C1c2ccccc2C(=O)c2c1cccc2N1CCN(Cc2ccccc2)CC1`: the inhibition in [6] is 60.1% (active).
Still for that read-out and setting: for `CCN(CC)c1ccc(/C=N/Nc2nc(C)cc(C)n2)c(O)c1` the value was 61.8% (active).
As to `COc1c(N2CCN(C(=S)Nc3ccccc3F)C(C)C2)c(F)cc2c(=O)c(C(=O)O)cn(C3CC3)c12` (centres undefined), the inhibition in [1] is 102% (active); in assay [2] it was 100% (active); in assay [3] it was 101% (active); in [15], 102% (active); in [16], 103% (active); in assay [17], 101% (active).
`Nc1nonc1-n1nnc(C(=O)N/N=C/c2cc(Br)ccc2O)c1CSC1=NCCS1`: the inhibition in [1] is 14.2% (active); in [2] it was 16% (active); in [3], 9.73%; in [18] it was 42.7%; in assay [19], 34.5% (active); in [20], 41%. Besides, the inhibition was 33.4% (active) in assay [21], 6.91% in assay [15], 9.92% in [16] and 10.8% in assay [17].
As for `CSC(=S)N/N=C/c1c[nH]c2ccccc12`, the inhibition in [1] was 24.2% (active); in [2] it was 11.8% (active); in assay [3], 29.5% (active); in assay [6] it was 33.3%.
For the molecule `COc1ccc(NC(=O)ON=C2c3ccccc3-c3ccccc32)cc1`, the inhibition in [14] was 29% (active).
In the case of `O=C(CSc1ccc(-c2ccccn2)nn1)Nc1ccccc1`, the inhibition was 5.71% in assay [1]; 6.8% (active) in assay [2]; 5% in assay [3]; 2.01% in assay [15]; 1.79% in [16]; 11.1% in assay [17].
For `ON=C1/C(=N\O)CC2(C/C1=N/O)OCCO2`, the inhibition was 27.1% (active) in assay [14], 1.75% in assay [15], 4.59% in assay [16] and -10.8% in [17].
Consider `CC(=O)N(O)CCCCCNC(=O)CCC(=O)N(O)CCCCCNC(=O)CCC(=O)N(O)CCCCCNC(=O)CCC(=O)O`, for which the inhibition in assay [1] was 13.8% (active); in assay [2] it was 14.4% (active); in assay [3] it was 2.8%; in assay [15], 7.53%; in [16] it was 11.4%; in assay [17] it was 12.5%.
